Assay [1] in a line: qHTS assay to identify small molecule antagonists of the sonic hedgehog signaling (Shh) pathway (AID 1259369; calls by dose curve; note: nearly all actives have a fitted effect of over 45% in size; note: potency is the fitted concentration of half-maximal effect). The method, boiled down: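 Conditioned medium drives Shh signalling in 3T3Gli1-Luc cells; compounds in DMSO co-applied, 24hr at 37 C, then luciferase luminescence.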
For orientation: qHTS replaces the single test concentration by a dilution series.

Assay [2] deals with Estrogen receptor beta (Homo sapiens) (UniProt Q92731). In words: qHTS assay to identify small molecule agonists of the estrogen receptor beta (ER-beta) signaling pathway (AID 1259377; active = well fitted activation curve with a large enough effect in the signal ratio in the repeat runs, not every such curve was filed as active; the % refers to the signal ratio). The method, boiled down:
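qHTS in ER-beta-UAS-bla HEK293T cells: 6 hr settling, then 16 hr compound at 37C, then LiveBLAzer substrate 2 h at RT before fluorescence reading.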

Assay [3] shares this target. Nature of the assay: qHTS assay to identify small molecule antagonists of the estrogen receptor beta (ER-beta) signaling pathway (AID 1259378; active = well fitted inhibition curve with a large enough effect in the signal ratio in the repeat runs, not every such curve was filed as active; the % refers to the signal ratio). The method, boiled down:
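ER-beta-UAS-bla HEK293T (GripTite) cells in 2% charcoal-stripped FBS medium were preincubated 6 hr at 37C, dosed with compound, then stimulated with 1 nM E2 (final) for 16 hr; beta-lactamase reporter read by B/G FRET fluorescence after 2 hr substrate loading.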

Assay [4] is described as follows: qHTS assay to identify small molecule agonists of the androgen receptor (AR) signaling pathway in the presence of an antagonist - cell viability counter screen (AID 1259379). Note: nearly all actives have a fitted effect of over 25% in size. Note: potency is the fitted concentration of half-maximal effect. The method, boiled down: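 A CellTiter-Fluor read-out measured viability of MDA-kb2 reporter cells (MMTV promoter with AR and GR response elements). Treatment: nilutamide 3.0uM final with compounds at 15 concentrations, 16 hr, 37C, 0% CO2.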

Assay [5] is described as follows: qHTS assay to identify small molecule agonists of the estrogen receptor beta (ER-beta) signaling pathway - cell viability counter screen (AID 1259380). Note: nearly all actives have a fitted effect of over 30% in size. The method, boiled down:
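Cells used were ER-beta-UAS-bla HEK293T in medium with 2% charcoal-stripped FBS. They were treated for 16 hr at 37C. Viability came from CellTiter-Glo luminescence.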

The nature of assay [6]: qHTS assay to identify small molecule antagonists of the estrogen receptor beta (ER-beta) signaling pathway - cell viability counter screen (AID 1259382). Note: series mostly up to about 92 µM; nearly all actives have a fitted effect of over 55% in size. The method, boiled down:
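Agonist-stimulated (1nM E2) ER-beta-UAS-bla HEK293T cells are incubated with library compounds for 16 hr at 37C. Cell viability is then assessed in the reporter-assay wells by adding CellTiter-Glo and reading luminescence after 30 min.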

Assay [7] has as its target Estrogen receptor (Homo sapiens) (UniProt P03372). Nature of the assay: qHTS assay to identify small molecule agonists of the estrogen receptor alpha (ER-alpha) signaling pathway in the presence of an antagonist (AID 1259383; calls by dose curve; note: nearly all actives have a fitted effect of over 15% in size; note: potency is the fitted concentration of half-maximal effect; for activation: top concentration of the series differs between compounds). The method, boiled down:
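Using VM7Luc4E2 cells seeded 24hr before treatment, antagonist ICI-182,780 (10.0nM final) was added, followed by compounds at 15 concentrations. Plates incubated 22hr; ONE-Glo luminescence quantified reporter activity.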

The nature of assay [8]: qHTS assay to identify small molecule agonists or antagonists of the thyroid stimulating hormone receptor (TSHR) signaling pathway - wild type cell line counter screen (AID 1259384; calls by dose curve). The method, boiled down:
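Wild-type HEK293 cells were plated 18 h at 37 C/5% CO2, pin-dosed with compound plus Ro20-1724 medium, held 30 min at room temperature, then given cAMP-d2 and anti-cAMP-cryptate; fluorescence was read after 1 h. Fifteen concentrations, triplicate.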

A short description of assay [9]: qHTS assay to identify small molecule agonists of the estrogen receptor alpha (ER-alpha) signaling pathway in the presence of an antagonist - cell viability counter screen (AID 1259386).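 Note: cells exposed to compounds for 22 h at 37 °C before the viability read; nearly all actives have a fitted effect of over 30% in size.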 Note: potency is the fitted concentration of half-maximal effect. The method, boiled down: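 ICI-182,780 at 10.0nM final accompanies the compound titration (15 concentrations, 22hr, 37C) on VM7Luc4E2 cells. The CellTiter-Fluor fluorescence readout runs in the same wells as the luciferase assay.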

For assay [10], the target named is Progesterone receptor (Homo sapiens) (UniProt P06401). Nature of the assay: qHTS assay to identify small molecule agonists of the progesterone receptor (PR) signaling pathway (AID 1346784; calls by dose curve; note: nearly all actives have a fitted effect of over 30% in size). The method, boiled down: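 Fluorescence from LiveBLAzer B/G FRET substrate cleavage (2 hr, RT) reported PR activation in PR-UAS-bla HEK 293T cells treated 16 hr at 37C/5% CO2 with compounds; medium contained 2% charcoal-stripped FBS.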

Assay [11] can be described thus: qHTS assay to identify small molecule antagonists of the progesterone receptor (PR) signaling pathway - cell viability counter screen (AID 1346798). Note: series mostly up to about 92 µM; nearly all actives have a fitted effect of over 50% in size. The method, boiled down: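 CellTiter-Glo luminescence; PR-UAS-bla HEK293T, 3,000 cells/well; compound + R5020, 16 hr, 37C/5% CO2; 30 min RT before read.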
Assay [12] can be described thus: qHTS assay to identify small molecule agonists of the progesterone receptor (PR) signaling pathway - cell viability counter screen (AID 1346799; calls by dose curve; note: nearly all actives have a fitted effect of over 45% in size). The method, boiled down:
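In parallel with the beta-lactamase readout, cytotoxicity toward PR-UAS-bla HEK293T cells was measured by CellTiter-Glo luminescence following 16 hr compound incubation in 2% charcoal-stripped FBS medium.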

A short description of assay [13]: qHTS assay to identify small molecule antagonists of the TGF-beta/Smad signaling pathway - cell viability counter screen (AID 1346824). Note: nearly all actives have a fitted effect of over 50% in size. The method, boiled down: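 SBE-bla HEK 293T cells were plated overnight at 37 C, then given compounds in DMSO plus TGF-beta1 (added as 0.25 ng/mL solution) for 5 hr. After the bla read, CellTiter-Glo was added to the same wells and luminescence read after 30 min at room temperature.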

A short description of assay [14]: qHTS assay to identify small molecule agonists of the TGF-beta/Smad signaling pathway - cell viability counter screen (AID 1346829). Note: top concentration of the series differs between compounds; nearly all actives have a fitted effect of over 45% in size. The method, boiled down: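 In parallel with the Smad reporter read, viability of HEK 293T cells stably carrying SBE-bla is quantified by ATP luminescence following 5 hr compound treatment.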
Assay [15] is described as follows: qHTS assay to identify small molecule agonists of the TGF-beta/Smad signaling pathway (AID 1346859; active = well fitted activation curve with a large enough effect in the signal ratio in the repeat runs, not every such curve was filed as active; the % refers to the signal ratio; note: series mostly up to about 77 µM). The method, boiled down:
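After overnight seeding, SBE-bla HEK 293T cells are dosed with compounds in DMSO and kept 5 hr at 37 C, 5% CO2. LiveBLAzer-type FRET substrate is then applied for 2 hr at room temperature.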

The target in assay [16] is Thyrotropin-releasing hormone receptor (Homo sapiens) (UniProt P34981). In words: qHTS assay to identify small molecule antagonists of the thyrotropin-releasing hormone receptor (TRHR) signaling pathway (AID 1346877; active = well fitted inhibition curve with a large enough effect in the repeat runs, not every such curve was filed as active; note: series mostly up to about 51 µM). The method, boiled down:
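Screening used HEK293 cells engineered with TRHR, with a brief 5 min room-temperature compound exposure preceding addition of TRH to 1 nM. The read-out was kinetic calcium-dye fluorescence, concentration-response from 15 doses in triplicate.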

Assay [17] shares this target. In words: qHTS assay to identify small molecule agonists of the thyrotropin-releasing hormone receptor (TRHR) signaling pathway (AID 1346891; calls by dose curve;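 note: HEK293 cells expressing TRHR with calcium dye readout; series mostly up to about 58 µM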). The method, boiled down: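 Compounds were tested as agonists at 15 concentrations, in triplicate, on TRHR-Hek293 cells; calcium-sensitive dye fluorescence was recorded for 3 min following addition.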
The target in assay [18] is Androgen receptor (Homo sapiens) (UniProt P10275). In words: qHTS assay to identify small molecule agonists of the androgen receptor (AR) signaling pathway in the presence of an antagonist (AID 1259381; calls by dose curve; note: nearly all actives have a fitted effect of over 15% in size). The method, boiled down:
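Using human MDA-kb2 cells with an MMTV promoter–luciferase construct (AR and GR response elements), agonist activity is scored under 3.0uM nilutamide (final) co-treatment; 16hr incubation, 37C, luminescence readout via ONE-Glo.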

Assay [19] deals with Thyrotropin receptor (Homo sapiens) (UniProt P16473). Nature of the assay: qHTS assay to identify small molecule antagonists of the thyroid stimulating hormone receptor (TSHR) signaling pathway (AID 1259385; calls by dose curve; note: nearly all actives have a fitted effect of over 20% in size). The method, boiled down:
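TSHR-HEK293 cells were plated and held 18 h at 37C/5% CO2, then given compound plus Ro20-1724 and stimulated with TSH at 1.5 ng/mL final. After 30 min at room temperature, cAMP was detected with cAMP-d2/anti-cAMP-cryptate (1 h) by fluorescence.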

The target in assay [20] is Progesterone receptor (Homo sapiens) (UniProt P06401). Nature of the assay: qHTS assay to identify small molecule antagonists of the progesterone receptor (PR) signaling pathway (AID 1346795; active = well fitted inhibition curve with a large enough effect in the signal ratio in the repeat runs, not every such curve was filed as active; the % refers to the signal ratio). The method, boiled down:
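Fluorescence intensity measured 2 hr after adding beta-lactamase FRET substrate to PR-UAS-bla HEK293T cells that had been co-treated 16 hr with compound and 1 nM R5020 (final concentration) in 2% charcoal-stripped FBS.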

For 8 molecules, Potency and outcome results are on record in PubChem BioAssay (Tox21).

Each structure is given as a SMILES string. Values joined by “and” are separate entries in the source; they are usually repeats but may differ in a detail not shown here. Equal entries are not always repeated. Inconclusive results are not listed. Some structures have more than one record in an assay (separate samples or runs), and their calls can disagree. Active and inactive are the calls of the source. Unless noted, calls come from the whole dose curve; as a rule, active = well fitted curve in the direction sought with a large enough effect in the repeat runs; inconclusive = weak or mixed curves; inactive = no such curve, though single readings can be large; an effect the other way counts as inactive or inconclusive.

Chain of Thyrotropin receptor (Homo sapiens) (P16473 whole entry, looked up): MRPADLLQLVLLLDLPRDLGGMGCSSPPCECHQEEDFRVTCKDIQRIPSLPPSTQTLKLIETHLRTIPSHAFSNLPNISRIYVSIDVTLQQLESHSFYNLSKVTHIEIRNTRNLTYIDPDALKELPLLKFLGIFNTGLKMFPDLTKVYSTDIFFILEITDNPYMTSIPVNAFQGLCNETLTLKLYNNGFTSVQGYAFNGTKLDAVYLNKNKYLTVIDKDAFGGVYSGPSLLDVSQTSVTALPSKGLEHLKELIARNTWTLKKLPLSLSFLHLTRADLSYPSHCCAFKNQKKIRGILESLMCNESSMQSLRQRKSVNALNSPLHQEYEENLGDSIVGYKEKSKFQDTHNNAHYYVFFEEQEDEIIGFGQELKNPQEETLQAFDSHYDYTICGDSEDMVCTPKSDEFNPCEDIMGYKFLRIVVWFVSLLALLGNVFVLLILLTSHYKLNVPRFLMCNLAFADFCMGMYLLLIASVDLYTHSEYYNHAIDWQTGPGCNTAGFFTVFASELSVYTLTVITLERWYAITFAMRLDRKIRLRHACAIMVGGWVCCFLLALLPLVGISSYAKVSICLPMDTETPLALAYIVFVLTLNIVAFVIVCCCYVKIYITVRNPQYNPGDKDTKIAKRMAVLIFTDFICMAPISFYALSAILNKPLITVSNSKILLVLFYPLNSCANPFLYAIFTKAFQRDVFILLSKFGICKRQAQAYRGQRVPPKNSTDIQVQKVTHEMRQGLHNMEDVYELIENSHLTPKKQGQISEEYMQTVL
Chain of Progesterone receptor (Homo sapiens) (P06401 whole entry, looked up): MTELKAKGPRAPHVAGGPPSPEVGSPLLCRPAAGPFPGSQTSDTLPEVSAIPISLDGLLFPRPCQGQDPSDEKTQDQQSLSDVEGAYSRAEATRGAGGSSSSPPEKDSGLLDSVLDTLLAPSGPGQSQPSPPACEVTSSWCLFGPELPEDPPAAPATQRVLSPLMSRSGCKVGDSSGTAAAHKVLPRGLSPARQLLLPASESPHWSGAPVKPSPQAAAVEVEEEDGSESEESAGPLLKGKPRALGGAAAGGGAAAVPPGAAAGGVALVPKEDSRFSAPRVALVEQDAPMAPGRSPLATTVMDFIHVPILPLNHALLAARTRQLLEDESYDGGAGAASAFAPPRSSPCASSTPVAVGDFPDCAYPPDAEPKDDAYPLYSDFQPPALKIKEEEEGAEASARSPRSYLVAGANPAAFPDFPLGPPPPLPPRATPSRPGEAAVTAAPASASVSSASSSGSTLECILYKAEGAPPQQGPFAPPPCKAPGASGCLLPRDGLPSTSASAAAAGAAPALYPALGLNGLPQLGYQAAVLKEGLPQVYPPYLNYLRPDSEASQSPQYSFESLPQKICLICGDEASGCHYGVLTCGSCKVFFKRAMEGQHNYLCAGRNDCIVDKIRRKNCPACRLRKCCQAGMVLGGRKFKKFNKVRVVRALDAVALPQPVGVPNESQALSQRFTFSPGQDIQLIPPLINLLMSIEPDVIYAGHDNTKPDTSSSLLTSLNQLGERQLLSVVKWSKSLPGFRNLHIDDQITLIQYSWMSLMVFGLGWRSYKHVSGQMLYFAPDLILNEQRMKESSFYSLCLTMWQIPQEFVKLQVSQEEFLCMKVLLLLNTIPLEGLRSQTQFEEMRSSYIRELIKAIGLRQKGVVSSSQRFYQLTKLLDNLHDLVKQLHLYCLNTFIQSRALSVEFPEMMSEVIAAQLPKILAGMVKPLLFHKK
Chain of Estrogen receptor beta (Homo sapiens) (Q92731 whole entry, looked up): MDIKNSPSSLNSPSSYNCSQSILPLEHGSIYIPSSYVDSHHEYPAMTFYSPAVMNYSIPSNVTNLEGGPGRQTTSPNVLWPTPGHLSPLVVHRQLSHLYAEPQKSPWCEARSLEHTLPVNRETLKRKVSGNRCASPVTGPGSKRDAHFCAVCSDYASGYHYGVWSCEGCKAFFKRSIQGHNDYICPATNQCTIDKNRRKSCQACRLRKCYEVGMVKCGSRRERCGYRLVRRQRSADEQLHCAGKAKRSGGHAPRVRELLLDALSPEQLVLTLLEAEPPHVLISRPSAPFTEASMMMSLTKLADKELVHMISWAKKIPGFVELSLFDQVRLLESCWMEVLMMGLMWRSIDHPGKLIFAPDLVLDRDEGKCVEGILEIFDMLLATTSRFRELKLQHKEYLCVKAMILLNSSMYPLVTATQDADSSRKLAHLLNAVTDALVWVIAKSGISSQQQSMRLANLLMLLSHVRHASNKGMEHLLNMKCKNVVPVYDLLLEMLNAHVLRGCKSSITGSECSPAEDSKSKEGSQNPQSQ
Chain of Estrogen receptor (Homo sapiens) (P03372 whole entry, looked up): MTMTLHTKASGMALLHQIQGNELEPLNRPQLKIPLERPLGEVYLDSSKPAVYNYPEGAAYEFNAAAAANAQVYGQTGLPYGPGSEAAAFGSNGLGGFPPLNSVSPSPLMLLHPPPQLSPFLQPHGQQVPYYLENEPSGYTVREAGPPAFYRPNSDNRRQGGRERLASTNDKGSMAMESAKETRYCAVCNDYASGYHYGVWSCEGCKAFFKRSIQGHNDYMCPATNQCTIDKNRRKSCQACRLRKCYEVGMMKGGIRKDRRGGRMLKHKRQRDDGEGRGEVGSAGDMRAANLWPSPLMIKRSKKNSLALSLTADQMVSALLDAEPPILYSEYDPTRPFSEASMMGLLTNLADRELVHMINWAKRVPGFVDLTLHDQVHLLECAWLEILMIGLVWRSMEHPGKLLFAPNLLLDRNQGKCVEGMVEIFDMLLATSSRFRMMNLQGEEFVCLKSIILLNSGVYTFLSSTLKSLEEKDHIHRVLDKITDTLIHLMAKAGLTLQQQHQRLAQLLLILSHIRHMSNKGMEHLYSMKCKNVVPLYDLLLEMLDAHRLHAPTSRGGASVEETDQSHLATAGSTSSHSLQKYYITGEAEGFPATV
Chain of Androgen receptor (Homo sapiens) (P10275 whole entry, looked up): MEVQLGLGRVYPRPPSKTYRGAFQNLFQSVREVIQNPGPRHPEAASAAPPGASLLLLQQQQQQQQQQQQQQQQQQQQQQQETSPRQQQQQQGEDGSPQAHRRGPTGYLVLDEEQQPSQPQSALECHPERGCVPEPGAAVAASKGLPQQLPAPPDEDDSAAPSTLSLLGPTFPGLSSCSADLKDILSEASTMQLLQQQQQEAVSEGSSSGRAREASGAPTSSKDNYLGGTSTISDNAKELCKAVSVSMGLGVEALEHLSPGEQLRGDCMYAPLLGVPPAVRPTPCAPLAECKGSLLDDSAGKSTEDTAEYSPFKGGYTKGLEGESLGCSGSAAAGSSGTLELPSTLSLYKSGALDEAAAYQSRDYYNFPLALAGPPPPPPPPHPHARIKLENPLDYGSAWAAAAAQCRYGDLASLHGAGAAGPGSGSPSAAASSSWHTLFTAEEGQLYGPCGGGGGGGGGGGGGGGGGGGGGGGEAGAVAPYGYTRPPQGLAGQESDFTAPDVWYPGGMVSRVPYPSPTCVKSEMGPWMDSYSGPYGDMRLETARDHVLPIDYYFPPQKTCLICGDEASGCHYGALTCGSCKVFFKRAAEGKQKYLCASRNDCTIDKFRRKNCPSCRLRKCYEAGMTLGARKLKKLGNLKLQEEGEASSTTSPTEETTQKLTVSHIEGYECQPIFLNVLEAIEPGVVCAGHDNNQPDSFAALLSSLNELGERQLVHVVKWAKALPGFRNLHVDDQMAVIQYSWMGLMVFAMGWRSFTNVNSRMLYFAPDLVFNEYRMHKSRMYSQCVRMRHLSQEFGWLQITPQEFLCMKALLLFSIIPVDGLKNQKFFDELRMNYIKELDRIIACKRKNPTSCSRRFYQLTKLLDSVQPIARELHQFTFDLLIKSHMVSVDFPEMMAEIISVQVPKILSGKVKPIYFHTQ
Chain of Thyrotropin-releasing hormone receptor (Homo sapiens) (P34981 whole entry, looked up): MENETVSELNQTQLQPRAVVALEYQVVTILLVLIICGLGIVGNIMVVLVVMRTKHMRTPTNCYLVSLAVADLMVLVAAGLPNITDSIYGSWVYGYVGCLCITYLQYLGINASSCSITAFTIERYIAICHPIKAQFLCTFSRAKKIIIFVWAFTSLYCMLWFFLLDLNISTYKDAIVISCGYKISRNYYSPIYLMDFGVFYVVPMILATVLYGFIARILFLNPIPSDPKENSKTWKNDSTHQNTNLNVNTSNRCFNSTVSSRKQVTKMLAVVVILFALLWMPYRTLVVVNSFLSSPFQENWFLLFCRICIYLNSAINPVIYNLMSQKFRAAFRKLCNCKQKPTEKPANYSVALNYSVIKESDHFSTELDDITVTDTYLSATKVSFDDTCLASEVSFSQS

For `O=[N+]([O-])c1cccc(Cl)c1`, the Potency entry in assay [1], in assay [2], in assay [3], in assay [4], in assay [5] and in assay [6] was “inactive” in each case. For the same molecule, the Potency result in [9], in [10], in assay [11], in assay [12], in assay [13] and in assay [14] was “inactive” in each case. The Potency entry in [17] is “inactive”. Moreover, the Potency in assay [7] is 67.4 µM (active) and inactive. Further, the call in assay [8], in assay [15] and in assay [16] was inactive.
Consider `O=C(c1cc(O)c(O)c(O)c1)c1ccc(O)c(O)c1O`, for which the Potency is 34.4 µM (active) and inactive in assay [1]; 27.3 µM (active) in assay [4]; 34.3 µM (active) and 30.6 µM (active) in [9]. The Potency result in assay [2], in [3], in assay [5], in assay [6], in assay [7] and in [10] was “inactive” each time. Further, the Potency result in assay [11], in assay [12], in assay [13], in [14] and in [17] was “inactive” in each case. The result in assay [15] and in [16] was inactive.
`C=CC(=O)OCCCCCCCC(C)C`: the Potency entry in assay [1], in assay [2], in assay [3], in assay [4], in assay [5] and in assay [18] was “inactive” each time. Also, the Potency entry in [6], in assay [9], in [10], in [20], in [11] and in [12] was “inactive” each time. In addition, the Potency entry in [14] and in assay [17] was “inactive” in each case. Moreover, the molecule was classed as inactive in [8], in assay [19], in assay [15] and in assay [16].
As for `O=Nc1ccc(O)cc1`, the Potency entry in assay [1], in assay [2], in [3], in assay [5], in assay [18] and in assay [6] was “inactive” throughout. Also, the Potency entry in [11], in assay [12], in assay [13], in assay [14] and in assay [17] was “inactive” throughout. Moreover, the Potency in assay [4] is 47.4 µM (active) and inactive; in assay [9] it was 47.4 µM (active) and inactive. In addition, the molecule was classed as inactive in [8], in [15] and in [16].
Take `CCOC(=O)[C@H](CCc1ccccc1)N[C@@H](C)C(=O)N1Cc2ccccc2C[C@H]1C(=O)O`: in assay [1], the Potency result was “inactive and 16.8 µM (active)”. Moreover, the Potency entry in assay [2], in [3], in assay [4], in assay [5], in [6] and in [7] was “inactive” throughout. The Potency entry in assay [9], in assay [10], in assay [11], in [12], in assay [13] and in assay [14] was “inactive” each time. In [15], the molecule was called inactive.
On to `COCC(=O)O`, for which the Potency in [1] is 1.25 µM (active) and inactive. Moreover, the Potency entry in assay [2], in [3], in [4], in assay [5], in assay [6] and in [7] was “inactive” throughout. Further, the Potency result in assay [9], in assay [10], in [20], in assay [11], in [12] and in assay [13] was “inactive” throughout. Moreover, the Potency result in [14] was “inactive”. For the same molecule, the call in [8] and in [15] was inactive.
On to `O=C1O[C@H](CO)[C@@H](O)[C@H](O)[C@H]1O`, for which the Potency result in [1], in assay [2], in [3], in assay [4], in assay [5] and in assay [6] was “inactive” each time. Also, the Potency entry in assay [7], in assay [9], in [10], in assay [20], in assay [11] and in assay [12] was “inactive” in each case. Further, the Potency entry in assay [14] and in assay [17] was “inactive” in each case. The result in [8], in assay [19], in assay [15] and in [16] was inactive.
Consider `CC1=CC[C@H]2C[C@@H]1C2(C)C`, for which the Potency entry in assay [1], in assay [2], in assay [3], in assay [4], in [5] and in assay [6] was “inactive” in each case. The Potency result in assay [7], in assay [9], in assay [10], in assay [20], in [11] and in [12] was “inactive” in each case. The Potency result in assay [14] and in assay [17] was “inactive” in each case. In addition, the outcome in assay [8], in [19], in [15] and in assay [16] was inactive.
